Results reported in PubChem BioAssay.
Records with an inconclusive call do not appear. The source made the active and inactive calls. The limit is not given here; nearly all actives have AC50 up to about 23 µM.

Test: viability loss in pontine glioma line – cell-based, SU-DIPG-XIII, MIPE5.0, CellTiter-Glo, qHTS, dose response (AID 1347064);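 as to AC50: cells exposed to compound for 48 hours before the viability read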
Details: CellTiter-Glo ATP luminescence

SMILES | AC50 | outcome
CNS(=O)(=O)Nc1nccc(Cc2c(C)c3ccc(Oc4ncccn4)cc3oc2=O)c1F | 1.18 µM (active) | 
CCCCCCCOc1ccc(CCC(N)(CO)CO)cc1C(F)(F)F | 8.33 µM (active) | 
CC1Oc2cc(cnc2N)-c2c(nn(C)c2C#N)CN(C)C(=O)c2ccc(F)cc21 (centres undefined) | 6.61 µM (active) | 
COc1cc(C(=O)O)ccc1NC(=O)[C@@H]1N[C@@H](CC(C)(C)C)[C@](C#N)(c2ccc(Cl)cc2F)[C@H]1c1cccc(Cl)c1F | 14.8 µM (active) | 
CC(C)c1c2cc(-c3ccnc(NC4CCC(NC5CCOCC5)CC4)n3)ccc2nn1C (centres undefined) | 0.372 µM (active) | 
CCc1cc2c(c(OCC(F)(F)F)c(C(=O)NC3CCN(C(=O)CO)CC3)n2C)c(=O)n1CC(=O)c1ccccc1 |  | inactive
CCN(C(=O)c1ccccc1OC)c1cc2c(cc1N1CCNC[C@H]1C)n(C)c(=O)n2C |  | inactive
COc1cc(OC)cc(N2CCN(C(=O)Nc3nc4cc(F)ccc4nc3OC)CC2)c1 | 2.63 µM (active) | 
CCOC(=N)c1nc2ccc3ncnc(Nc4cc(F)c(F)cc4Cl)c3c2s1 | 16.6 µM (active) | 
CC[C@@H](C)Nc1cc(C(=O)NC2CC3CCC(C2)N3c2ccc(C(=O)C3CC3)cn2)c(C)cc1C(N)=O (some centres undefined) | 0.209 µM (active) | 
Cc1cc(C(=O)Nc2cc(Nc3ccc4c(/C=C/c5ccccn5)n[nH]c4c3)ccc2F)n(C)n1 | 7.42 µM (active) | 
COc1ccc(-c2cc(C(O)C3CCCCN3)c3ccccc3n2)cc1 (centres undefined) | 16.6 µM (active) | 
CC(C)NC(=O)C1CCC(n2c(NC(=O)c3ccc(F)cc3)nc3ccc(CN4CCC(C(C)(C)O)CC4)cc32)CC1 (centres undefined) | 7.23 µM (active) | 
CCn1c(=O)c(-c2ccc(-c3cncs3)cc2Cl)cc2cnc(Nc3ccc(N4CCN(C)CC4)cc3)nc21 | 8.33 µM (active) | 
CNC(=O)c1ccccc1Nc1nc(Nc2ccc3c(c2OC)CCC[C@@H](N2CCN(CCO)CC2)C3)ncc1Cl | 1.48 µM (active) | 
Cn1nccc1Nc1nccc(-c2ccn([C@H](CO)c3ccc(Cl)c(F)c3)c(=O)c2)n1 | 10.5 µM (active) | 
Fc1cccc(-n2cnc3c(NCc4nc5c(F)c(F)ccc5[nH]4)nc(N4CCOCC4)nc32)c1 | 0.295 µM (active) | 
O=C(c1ccc(Nc2nc(C3CC3)cn3c(-c4cn[nH]c4)cnc23)c(F)c1)N1CCOCC1 | 5.9 µM (active) | 
O=C(/C=C\n1cnc(-c2cc(C(F)(F)F)cc(C(F)(F)F)c2)n1)NNc1ccccn1 | 0.295 µM (active) | 
O=C(NCc1ccc(S(=O)(=O)c2cccc(C(F)(F)F)c2)cc1)c1cnc2[nH]ncc2c1 | 0.0118 µM (active) | 

SMILES | AC50 | outcome
O=C(Nc1ccc2[nH]nc(-c3ccncc3)c2c1)[C@@H]1CCN(CC(=O)N2CCN(c3ccc(-c4ncccn4)cc3)CC2)C1 | 1.48 µM (active) | 
CNC(=O)c1ccc(Nc2ncc(C(F)(F)F)c(NCc3nccnc3N(C)S(C)(=O)=O)n2)cc1 | 5.25 µM (active) | 
CCN(CC)CCNc1ccc(C)c2sc3ccccc3c(=O)c12 | 20.9 µM (active) | 
Nc1cc(C(F)(F)F)c(-c2nc(N3CCOCC3)nc(N3CCOCC3)n2)cn1 | 3.72 µM (active) | 
CC[C@@H](C)Nc1cc(C(=O)NC2CC3CC[C@@H](C2)N3c2ccc(C(=O)C3CC3)cn2)c(C)cc1C(N)=O (some centres undefined) | 0.166 µM (active) | 
Cn1cc(-c2ccc(S(=O)(=O)n3ccc(/C=C/C(=O)Nc4ccccc4N)c3)cc2)cn1 | 3.32 µM (active) | 
O=c1sn(-c2cccc3ccccc23)c(=O)n1Cc1ccccc1 | 13.2 µM (active) | 
C[C@@H]1COCCN1c1cc(=O)n2c(n1)N(Cc1cncc(Cl)c1)[C@H](C(F)(F)F)CC2 |  | inactive
Cn1cncc1C(N)(c1ccc(Cl)cc1)c1ccc2c(c1)c(-c1cccc(Cl)c1)cc(=O)n2C (centres undefined) | 16.6 µM (active) | 
CN1C(=O)[C@@H](NC(=O)c2cc(Cc3ccccc3)on2)COc2ccccc21 |  | inactive
COC(=O)N1CC2(CC2)C[C@H](C(=O)NO)[C@H]1C(=O)N1CCN(c2ccccc2)CC1 |  | inactive
CC#CC(=O)N1CCC[C@H]1c1nc(-c2ccc(C(=O)Nc3ccccn3)cc2)c2c(N)nccn12 |  | inactive
CCCCN(CCCC)C(=O)CN1C[C@H](c2ccc3c(c2)OCO3)[C@@H](C(=O)O)[C@@H]1c1ccc(OC)cc1 |  | inactive
O=C(NOCCO)c1ccc2cncn2c1Nc1ccc(I)cc1F | 0.148 µM (active) | 
CCc1nc(C(N)=O)c(Nc2ccc(N3CCC(N4CCN(C)CC4)CC3)c(OC)c2)nc1NC1CCOCC1 | 1.18 µM (active) | 
NS(=O)(=O)Oc1ccc2c3c(c(=O)oc2c1)CCCCC3 |  | inactive
Nc1ccc(/C=C/C(=O)NCc2cc3cc(-c4ccc(C(=O)N5CCC(F)(F)CC5)cc4)cc(-c4ccc(F)cc4)c3o2)cn1 | 0.372 µM (active) | 
CN(C)C/C=C/C(=O)Nc1cccc(C(=O)Nc2cccc(Nc3ncc(Cl)c(-c4c[nH]c5ccccc45)n3)c2)c1 | 0.332 µM (active) | 
Nc1nc(N)c2nc(-c3cccc(Cl)c3)c(N)nc2n1 | 9.34 µM (active) | 
